These results are taken from PubChem BioAssay AID492950 (Southern Research Specialized Biocontainment Screening …, 2010).

Potency and affinity values are given separately. The source made the active and inactive calls. A call without a number means that no potency is given here. No rule for the calls is given here.

The assay in a line: viability loss in mammalian cells – cytotoxicity control, dose response (AID 492950). Conditions: mammalian cell viability, cytotoxicity counter-screen; series mostly up to 40 µM.
For the molecule `Cc1cc(-c2[nH]nc3c2C(c2ccsc2)C(C#N)=C(N)O3)c(C)s1` (centres undefined), the outcome was inactive.
The entry for `N#CC1=C(N)Oc2n[nH]c(-c3cccs3)c2C1c1ccccc1C(=O)O` (centres undefined) is “inactive”.
The entry for `Cc1nc2ccccc2c2c1C(=O)N(C)C2=O` is “inactive”.
The entry for `O=C(CSCc1cc(=O)[nH][nH]1)Nc1ccc(F)cc1` is “inactive”.
As to `O=C(Cc1cc(=O)[nH][nH]1)N/N=C/C=C/c1ccccc1`, the molecule was classed as inactive.
In the case of `Cc1ccccc1-c1nc(CN(C)C(C)c2ccon2)c(C)o1` (centres undefined) it was “inactive”; in that of `CCOc1cc(C2C(C#N)=C(N)Oc3n[nH]c(-c4ccccc4)c32)ccc1O` (centres undefined), “inactive”; in that of `O=C(Cc1cc(=O)[nH][nH]1)N/N=C/c1cccc2ccccc12`, “inactive”.
`COc1ccc(N(C(=O)COc2cccc(C)c2)S(=O)(=O)c2ccc(C)cc2)cc1`: the result was inactive.
In the case of `Cc1ccc(-c2cc(=O)[nH][nH]2)c(C)c1` it was “inactive”.
The entry for `CC(=O)N(C1CC(C)C(C#N)(C#N)C1(C#N)C#N)N(C)C` (centres undefined) is “inactive”; for `O=C1CC(CSc2ccc(Cl)cc2)=NN1` it is “inactive”.
As to `CCCc1[nH]nc2c1C(c1ccoc1)C(C#N)=C(N)O2` (centres undefined), the molecule was called inactive.
As to `Fc1ccc(Oc2nc(-c3ccccc3)nnc2C(F)(F)F)cc1`, the outcome was inactive.
Regarding `CC(=O)N1CCC2(CC1)C(C#N)=C(N)Oc1n[nH]c(CSc3ccc(C)cc3)c12`, the call was inactive.
In the case of `CCCCc1ccc(NC(=O)CSCc2cc(=O)[nH][nH]2)cc1` it was “inactive”.
In the case of `C/C(=N/NC(=O)Cc1cc(=O)[nH][nH]1)c1ccc([N+](=O)[O-])cc1` it was “inactive”.
In the case of `CC(=O)Nc1cc(OC(=O)c2ccco2)cc(OC(=O)c2ccco2)c1` it was “inactive”; in that of `COc1ccc(/C=C2/C(=O)N(c3ccccc3)N=C2C)cc1OC`, “inactive”; in that of `Cn1c(O)c(C2=NN(C(=O)CCl)C(c3ccccc3)C2)c(=O)n(C)c1=O` (centres undefined), “inactive”.
With `O=C1NC2=C(CCc3ccccc32)C(c2ccccc2)N1` (centres undefined), the result was inactive.
In the case of `N#CC1=C(N)Oc2n[nH]c(-c3cccs3)c2C1c1ccsc1` (centres undefined) it was “inactive”; in that of `O=C(Cc1cc(=O)[nH][nH]1)N/N=C/c1ccccc1[N+](=O)[O-]`, “inactive”; in that of `Cc1nn(C)c(C)c1C1C(C#N)=C(N)Oc2n[nH]c(C)c21` (centres undefined), “inactive”.
The entry for `Cc1ccc(SCC2=NNC(=O)C2)cc1` is “inactive”; for `O=C(Cc1cc(=O)[nH][nH]1)N/N=C/c1c(F)cccc1Cl` it is “inactive”.
On to `CCOc1ccc(-c2[nH]nc3c2C(c2ccc(O)cc2)C(C#N)=C(N)O3)cc1` (centres undefined), for which the call was inactive.
Take `O=c1cc(-c2ccc(Cl)c(Cl)c2)[nH][nH]1`: the call was inactive.
Regarding `Cc1ccc(C(=O)Oc2ccc([N+](=O)[O-])cc2)cc1S(=O)(=O)N1CCCCCC1`, the molecule was classed as inactive.
